Assay results published in PubChem BioAssay (EPA / NIEHS).
Inconclusive results are not listed. Calls of active or inactive are those of the source. The calls were made as follows, unless noted: active = hit-call score of the fitted dose curve at least 0.9, where 1 is the maximum; inactive = score below 0.9.

Columns and labels:
[1] = ATG_NFI_CIS: Attagene CIS-FACTORIAL HepG2 Assay for human Nuclear Factor I (NFI) (AID 2282989); conditions: HepG2 cis-regulatory reporter, NFI response element transcription; actives raise or lower the signal
Summary of the method: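 Reporter transcription driven by endogenous transcription factors in HepG2 cells; 24 h treatment. Quantitation by labelled RT-PCR fragments on capillary electrophoresis, gain- or loss-of-signal relative to DMSO.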

[2] = molecular target: Myc proto-oncogene protein (Homo sapiens) (UniProt P01106); assay: ATG_Myc_CIS: Attagene CIS-FACTORIAL HepG2 Assay for human Myelocytomatosis (Myc) Proto-Oncogene Transcription Factor (AID 2282990); conditions: HepG2, Attagene cis-reporter transcription factor activity; actives raise or lower the signal
Chain of Myc proto-oncogene protein (Homo sapiens) (P01106 whole entry, looked up): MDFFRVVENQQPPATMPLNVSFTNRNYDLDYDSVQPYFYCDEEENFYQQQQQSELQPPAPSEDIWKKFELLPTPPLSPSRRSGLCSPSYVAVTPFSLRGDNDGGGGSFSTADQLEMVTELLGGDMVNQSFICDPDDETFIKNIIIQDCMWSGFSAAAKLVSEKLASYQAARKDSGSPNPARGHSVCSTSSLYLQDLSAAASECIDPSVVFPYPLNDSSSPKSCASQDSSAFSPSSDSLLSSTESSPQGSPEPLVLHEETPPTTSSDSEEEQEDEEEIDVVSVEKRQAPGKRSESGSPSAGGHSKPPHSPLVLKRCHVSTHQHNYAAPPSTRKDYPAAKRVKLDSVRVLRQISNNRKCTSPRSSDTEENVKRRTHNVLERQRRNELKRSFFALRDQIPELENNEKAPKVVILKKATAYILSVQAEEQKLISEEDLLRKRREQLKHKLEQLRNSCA
Summary of the method: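 HepG2, transient MRTU transfection (cis promoters, endogenous TFs); 24 h dosing; TriZol RNA → oligo(dT) RT → PCR → 6-FAM primer extension → HpaI cut → CE. Bidirectional fit vs DMSO.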

[3] = ATG_NF_kB_CIS: Attagene CIS-FACTORIAL HepG2 Assay for human Nuclear Factor Kappa B (NF-kB) (AID 2282991); conditions: HepG2 Attagene cis-factorial NF-kB reporter mRNA; actives raise or lower the signal
Summary of the method: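 HepG2, transient multi-reporter transfection, cis promoter elements (endogenous TFs). 24 h exposure. Total RNA → RT → PCR → 6-FAM label → HpaI → CE. Gain/loss vs DMSO.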

[4] = ATG_NRF2_ARE_CIS: Attagene CIS-FACTORIAL HepG2 Assay for human Nuclear Factor Erythroid 2 Related Factor 2 (NFR2) response to Antioxidant Response Elements (ARE) (AID 2282992); conditions: HepG2 Attagene ARE/NRF2 reporter, transcription factor activity; actives raise or lower the signal;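 as to AC50: reporter mRNA level measured by RT-PCR and capillary electrophoresis fluorescence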
Summary of the method: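 HepG2 cells transiently transfected with multiplexed cis-element reporter constructs, 24 h after chemical dosing; reporter mRNA quantified by RT-PCR, fluorescent primer extension, HpaI digestion and capillary electrophoresis. Bidirectional fit relative to DMSO.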

[5] = ATG_Oct_MLP_CIS: Attagene CIS-FACTORIAL HepG2 Assay for human Octamer-Binding Transcription Factor (Oct) (AID 2282993); conditions: HepG2 Attagene cis-factorial Oct reporter, mRNA; actives raise or lower the signal
Summary of the method: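 Transfected HepG2 cells, 24 h treatment. Reporter mRNA quantified by RT-PCR–capillary electrophoresis; bidirectional fitting against DMSO.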

[6] = molecular target: Cellular tumor antigen p53 (Homo sapiens) (UniProt P04637); assay: ATG_p53_CIS: Attagene CIS-FACTORIAL HepG2 Assay for human p53 Transcription Factor (AID 2282994); conditions: HepG2 p53 cis-element reporter, Attagene mRNA; actives raise or lower the signal
Chain of Cellular tumor antigen p53 (Homo sapiens) (P04637 whole entry, looked up): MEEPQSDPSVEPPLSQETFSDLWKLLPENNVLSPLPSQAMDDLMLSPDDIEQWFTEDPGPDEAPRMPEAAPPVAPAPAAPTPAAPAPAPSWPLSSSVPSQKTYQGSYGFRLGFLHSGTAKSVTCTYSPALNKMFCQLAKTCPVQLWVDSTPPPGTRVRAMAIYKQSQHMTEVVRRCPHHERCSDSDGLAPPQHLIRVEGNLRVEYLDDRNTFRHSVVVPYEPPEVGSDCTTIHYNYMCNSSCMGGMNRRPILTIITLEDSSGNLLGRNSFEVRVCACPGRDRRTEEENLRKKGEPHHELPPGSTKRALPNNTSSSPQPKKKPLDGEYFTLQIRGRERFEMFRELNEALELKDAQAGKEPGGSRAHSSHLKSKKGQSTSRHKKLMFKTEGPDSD
Summary of the method: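 HepG2 cells transiently transfected with cis-regulated multiple reporter transcription units, dosed 24 h. Reporter mRNA measured by RT-PCR, 6-FAM primer extension, HpaI digestion and capillary electrophoresis; bidirectional fit relative to DMSO.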

[7] = BSK_3C_TissueFactor: BioMAP Diversity Plus: 3C Assay for Tissue Factor Biomarker Activity (AID 2282997); conditions: BioMAP 3C HUVEC, tissue factor biomarker readout; actives raise or lower the signal
Summary of the method: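 Dosing of human umbilical vein endothelial cells preceded a 24 h incubation. Tissue Factor was then read by ELISA, with increases and decreases both scored relative to DMSO controls.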

[8] = BSK_3C_uPAR: BioMAP Diversity Plus: 3C Assay for Urokinase-type plasminogen activator receptor (uPAR) Biomarker Activity (AID 2282998); conditions: BioMAP 3C HUVEC, uPAR biomarker ELISA; actives raise or lower the signal
Summary of the method: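 Readout: ELISA for surface uPAR. System: human umbilical vein endothelial primary cells, 24 h after chemical exposure. Analysis: bidirectional fit, DMSO baseline.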

[9] = BSK_3C_VCAM1: BioMAP Diversity Plus: 3C Assay for Vascular cell adhesion molecule 1 (VCAM1) Biomarker Activity (AID 2282999); conditions: BioMAP 3C HUVEC, VCAM1 ELISA, cytokine-stimulated; actives raise or lower the signal
Summary of the method: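 Endothelial cells from human umbilical vein are treated with test chemical. At 24 h, VCAM-1 is measured by ELISA, and responses in either direction are fitted relative to DMSO.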

[10] = BSK_4H_Eotaxin3: BioMAP Diversity Plus: 4H Assay for Eotaxin 3 Biomarker Activity (AID 2283000); conditions: primary human endothelial cells (HUVEC); actives raise or lower the signal
Summary of the method: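 Human umbilical vein endothelial cells (BSK_4H system) dosed with test chemical; Eotaxin-3 (CCL26) measured by ELISA 24 h after dosing. Bidirectional curve fitting relative to DMSO negative control as baseline.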

[11] = molecular target: human Peroxisome Proliferator-activated Receptor alpha (PPARa), PPARA (gene 5465) (UniProt Q07869); assay: ATG_PPARa_TRANS: Attagene TRANS-FACTORIAL HepG2 Assay for human Peroxisome Proliferator-activated Receptor alpha (PPARa) (AID 2283001; active = hit-call score of the fitted dose curve at least 0.9, where 1 is the maximum)
Chain of human Peroxisome Proliferator-activated Receptor alpha (PPARa), PPARA (gene 5465) (Q07869 whole entry, looked up, the tested form may be a part): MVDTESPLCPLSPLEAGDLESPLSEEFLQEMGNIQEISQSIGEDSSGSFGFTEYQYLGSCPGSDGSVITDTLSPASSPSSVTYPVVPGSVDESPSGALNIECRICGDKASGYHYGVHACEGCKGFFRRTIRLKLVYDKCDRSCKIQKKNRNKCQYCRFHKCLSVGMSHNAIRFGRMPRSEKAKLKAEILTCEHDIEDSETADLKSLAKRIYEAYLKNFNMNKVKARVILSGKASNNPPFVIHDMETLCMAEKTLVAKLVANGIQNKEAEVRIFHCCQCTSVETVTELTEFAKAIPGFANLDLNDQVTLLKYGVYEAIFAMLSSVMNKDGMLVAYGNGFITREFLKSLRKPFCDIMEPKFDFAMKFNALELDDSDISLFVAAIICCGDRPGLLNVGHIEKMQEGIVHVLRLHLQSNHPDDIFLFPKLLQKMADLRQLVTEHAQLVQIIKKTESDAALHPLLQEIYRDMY
Summary of the method: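 Read-out is fluorescence of reporter cDNA fragments resolved by capillary electrophoresis after RT-PCR. Human HepG2 liver cells carried transfected PPARa-Gal4 chimera and GAL4-UAS reporter units, treated 24 h; activity scored as increase over DMSO.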

[12] = molecular target: human Peroxisome Proliferator-activated Receptor delta (PPARd), PPARD (gene 5467) (UniProt Q03181); assay: ATG_PPARd_TRANS: Attagene TRANS-FACTORIAL HepG2 Assay for human Peroxisome Proliferator-activated Receptor delta (PPARd) (AID 2283002; active = hit-call score of the fitted dose curve at least 0.9, where 1 is the maximum)
Chain of human Peroxisome Proliferator-activated Receptor delta (PPARd), PPARD (gene 5467) (Q03181 whole entry, looked up, the tested form may be a part): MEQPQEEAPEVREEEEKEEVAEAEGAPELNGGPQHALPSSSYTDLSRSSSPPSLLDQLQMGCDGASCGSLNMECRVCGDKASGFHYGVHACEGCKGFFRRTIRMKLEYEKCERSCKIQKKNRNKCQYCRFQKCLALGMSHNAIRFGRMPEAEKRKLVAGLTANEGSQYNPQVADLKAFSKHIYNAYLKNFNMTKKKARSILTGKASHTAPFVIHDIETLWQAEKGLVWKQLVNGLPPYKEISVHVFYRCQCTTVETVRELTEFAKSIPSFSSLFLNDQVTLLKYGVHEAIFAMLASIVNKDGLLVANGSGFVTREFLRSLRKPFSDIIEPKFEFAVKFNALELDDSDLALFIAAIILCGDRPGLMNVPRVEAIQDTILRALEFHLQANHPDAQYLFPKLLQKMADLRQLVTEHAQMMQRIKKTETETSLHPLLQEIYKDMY
Summary of the method: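 Transient HepG2 transfection (multiple GAL4-UAS RTUs, chimeric receptor-Gal4); 24 h dosing; total RNA → oligo(dT) RT → PCR → 6-FAM primer extension → HpaI cut → CE. Positive direction vs DMSO.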

[13] = read-out: Intercellular Adhesion Molecule 1 (ICAM1), ICAM1 (gene 3383); assay: BSK_3C_ICAM1: BioMAP Diversity Plus: 3C Assay for Intercellular Adhesion Molecule 1 (ICAM1) Biomarker Activity (AID 2283003); conditions: primary human endothelial cells (HUVEC); actives raise or lower the signal
Summary of the method: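 ICAM-1 levels measured by ELISA after HUVEC cultures in the 3C system had been dosed for 24 h. Gain or loss of signal relative to DMSO was fitted in both directions.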

[14] = molecular target: human Retinoic Acid Receptor beta (RARb), RARB (gene 5915) (UniProt P10826); assay: ATG_RARb_TRANS: Attagene TRANS-FACTORIAL HepG2 Assay for human Retinoic Acid Receptor beta (AID 2283004; active = hit-call score of the fitted dose curve at least 0.9, where 1 is the maximum)
Chain of human Retinoic Acid Receptor beta (RARb), RARB (gene 5915) (P10826 whole entry, looked up, the tested form may be a part): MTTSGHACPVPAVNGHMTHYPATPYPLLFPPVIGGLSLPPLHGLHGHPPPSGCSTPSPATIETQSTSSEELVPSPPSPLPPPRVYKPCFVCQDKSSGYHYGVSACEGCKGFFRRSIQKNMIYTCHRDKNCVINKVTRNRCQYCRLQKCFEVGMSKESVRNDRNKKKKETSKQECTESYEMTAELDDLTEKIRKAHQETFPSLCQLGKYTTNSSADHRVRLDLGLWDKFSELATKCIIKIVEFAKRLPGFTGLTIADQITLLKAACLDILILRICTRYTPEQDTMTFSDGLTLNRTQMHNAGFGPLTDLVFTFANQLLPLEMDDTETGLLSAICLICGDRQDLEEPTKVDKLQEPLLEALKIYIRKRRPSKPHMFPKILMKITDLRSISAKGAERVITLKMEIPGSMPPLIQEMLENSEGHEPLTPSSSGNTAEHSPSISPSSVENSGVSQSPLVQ
Summary of the method: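 Induction of reporter mRNA from a chimeric RARb-Gal4 construct was measured by RT-PCR, FAM labelling, HpaI digestion and capillary electrophoresis. Measurements followed 24 h compound treatment of transiently transfected human HepG2 liver cells, with DMSO as baseline.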

[15] = molecular target: Retinoic acid receptor alpha (Homo sapiens) (UniProt P10276); assay: ATG_RARa_TRANS: Attagene TRANS-FACTORIAL HepG2 Assay for human Retinoic Acid Receptor alpha (RARa) (AID 2283005; active = hit-call score of the fitted dose curve at least 0.9, where 1 is the maximum)
Chain of Retinoic acid receptor alpha (Homo sapiens) (P10276 whole entry, looked up, the tested form may be a part): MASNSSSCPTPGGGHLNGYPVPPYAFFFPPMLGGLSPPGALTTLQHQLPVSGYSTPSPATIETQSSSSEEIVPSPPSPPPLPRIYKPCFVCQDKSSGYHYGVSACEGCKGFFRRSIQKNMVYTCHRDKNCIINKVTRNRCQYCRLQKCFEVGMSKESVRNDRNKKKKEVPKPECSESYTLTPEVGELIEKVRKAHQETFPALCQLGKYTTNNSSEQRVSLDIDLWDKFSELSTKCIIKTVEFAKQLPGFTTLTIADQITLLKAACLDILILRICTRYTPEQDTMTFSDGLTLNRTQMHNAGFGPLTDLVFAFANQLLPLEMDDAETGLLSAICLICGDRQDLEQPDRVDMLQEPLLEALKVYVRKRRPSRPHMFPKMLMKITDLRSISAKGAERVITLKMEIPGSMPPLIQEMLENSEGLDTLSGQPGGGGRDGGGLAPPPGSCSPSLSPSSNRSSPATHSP
Summary of the method: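 Reporter transcripts, measured by RT-PCR with fluorescent labeling and capillary electrophoresis after 24 h dosing, reflect activity of an exogenous human RARa–GAL4 fusion in transiently transfected HepG2. Fitted for increase relative to DMSO.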

[16] = BSK_3C_Proliferation: Cell Proliferation Assessment in the BioMAP Diversity Plus: 3C Assay (AID 2283006); conditions: primary human endothelial cells (HUVEC);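 as to AC50: potency may reflect either rise or fall in cell number versus DMSO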
Summary of the method: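 Read-out is total protein by SRB absorbance at 560 nm, taken as a proxy for relative cell number. Primary human umbilical vein endothelium cultured below confluence was dosed for 48 h, TCA-fixed and SRB-stained; curves were fitted bidirectionally versus DMSO.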

[17] = molecular target: Nuclear receptor subfamily 1 group I member 2 (Homo sapiens) (UniProt O75469); assay: ATG_PXR_TRANS: Attagene TRANS-FACTORIAL HepG2 Assay for human Pregnane X Receptor (PXR) (AID 2283008; active = hit-call score of the fitted dose curve at least 0.9, where 1 is the maximum)
Chain of Nuclear receptor subfamily 1 group I member 2 (Homo sapiens) (O75469 whole entry, looked up, the tested form may be a part): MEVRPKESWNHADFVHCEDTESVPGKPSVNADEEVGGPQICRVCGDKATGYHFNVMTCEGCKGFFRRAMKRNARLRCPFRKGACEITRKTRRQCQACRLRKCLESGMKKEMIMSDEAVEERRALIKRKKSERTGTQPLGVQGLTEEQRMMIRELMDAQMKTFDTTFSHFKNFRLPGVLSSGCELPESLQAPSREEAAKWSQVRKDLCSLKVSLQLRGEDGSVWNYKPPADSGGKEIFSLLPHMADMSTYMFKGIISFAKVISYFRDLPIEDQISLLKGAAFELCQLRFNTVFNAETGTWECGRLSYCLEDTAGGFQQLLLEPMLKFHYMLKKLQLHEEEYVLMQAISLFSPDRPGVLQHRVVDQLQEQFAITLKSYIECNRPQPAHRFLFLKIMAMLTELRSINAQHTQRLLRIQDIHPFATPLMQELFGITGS
Summary of the method: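 HepG2 cells transiently transfected with GAL4-UAS reporter units and PXR-Gal4 chimera, exposed 24 h. Reporter mRNA quantified by RT-PCR, fluorescent labelling, HpaI digestion and capillary electrophoresis; gain of signal vs DMSO.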

[18] = molecular target: human Retinoic Acid Receptor gamma (RARg), RARG (gene 5916) (UniProt P13631); assay: ATG_RARg_TRANS: Attagene TRANS-FACTORIAL HepG2 Assay for human Retinoic Acid Receptor gamma (RARg) (AID 2283009; active = hit-call score of the fitted dose curve at least 0.9, where 1 is the maximum)
Chain of human Retinoic Acid Receptor gamma (RARg), RARG (gene 5916) (P13631 whole entry, looked up): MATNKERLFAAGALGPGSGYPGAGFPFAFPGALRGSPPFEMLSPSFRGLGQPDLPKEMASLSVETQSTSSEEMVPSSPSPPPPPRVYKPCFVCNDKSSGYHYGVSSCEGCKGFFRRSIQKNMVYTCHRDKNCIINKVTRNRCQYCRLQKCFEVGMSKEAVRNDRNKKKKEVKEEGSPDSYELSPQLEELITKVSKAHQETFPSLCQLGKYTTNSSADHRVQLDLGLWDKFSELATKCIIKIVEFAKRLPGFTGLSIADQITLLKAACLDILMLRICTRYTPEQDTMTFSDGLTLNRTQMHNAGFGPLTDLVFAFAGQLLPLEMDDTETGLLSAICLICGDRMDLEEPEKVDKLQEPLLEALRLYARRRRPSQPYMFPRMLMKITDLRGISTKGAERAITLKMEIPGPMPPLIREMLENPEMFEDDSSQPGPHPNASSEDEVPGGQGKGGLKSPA
Summary of the method: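 Transient transfection of HepG2 with multi-reporter constructs, then 24 h chemical treatment. Total RNA isolated, reverse-transcribed, PCR-amplified, fluorescently labelled and resolved by capillary electrophoresis; activity scored as mRNA induction versus DMSO.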

[19] = molecular target: human RAR-related Orphan Receptor gamma (RORg), RORC (gene 6097) (UniProt P51449); assay: ATG_RORg_TRANS: Attagene TRANS-FACTORIAL HepG2 Assay for human RAR-related Orphan Receptor gamma (RORg) (AID 2283011; active = hit-call score of the fitted dose curve at least 0.9, where 1 is the maximum)
Chain of human RAR-related Orphan Receptor gamma (RORg), RORC (gene 6097) (P51449 whole entry, looked up, the tested form may be a part): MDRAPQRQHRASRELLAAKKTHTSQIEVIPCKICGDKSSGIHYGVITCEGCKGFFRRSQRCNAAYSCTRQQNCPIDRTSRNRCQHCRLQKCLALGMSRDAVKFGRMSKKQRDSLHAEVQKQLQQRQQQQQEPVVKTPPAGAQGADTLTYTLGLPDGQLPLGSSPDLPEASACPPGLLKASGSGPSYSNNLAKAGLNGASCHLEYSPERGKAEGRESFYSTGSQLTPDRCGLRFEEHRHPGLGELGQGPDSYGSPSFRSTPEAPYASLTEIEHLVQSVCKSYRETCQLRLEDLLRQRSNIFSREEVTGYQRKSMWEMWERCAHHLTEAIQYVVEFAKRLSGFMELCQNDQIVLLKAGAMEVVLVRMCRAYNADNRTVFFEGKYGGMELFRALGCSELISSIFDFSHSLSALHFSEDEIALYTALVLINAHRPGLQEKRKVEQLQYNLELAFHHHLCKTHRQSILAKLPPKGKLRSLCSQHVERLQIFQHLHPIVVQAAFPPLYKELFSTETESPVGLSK
Summary of the method: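 Reporter transcripts from a transfected RORg-GAL4 chimera in HepG2 cells were quantified 24 h after dosing by RT-PCR, 6-FAM labelling, HpaI digestion and capillary electrophoresis; increases over DMSO baseline were fitted.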

[20] = molecular target: Peroxisome proliferator-activated receptor gamma (Homo sapiens) (UniProt P37231); assay: ATG_PPARg_TRANS: Attagene TRANS-FACTORIAL HepG2 Assay for human Peroxisome Proliferator-activated Receptor-gamma (PPARg) (AID 2283007; active = hit-call score of the fitted dose curve at least 0.9, where 1 is the maximum)
Chain of Peroxisome proliferator-activated receptor gamma (Homo sapiens) (P37231 whole entry, looked up): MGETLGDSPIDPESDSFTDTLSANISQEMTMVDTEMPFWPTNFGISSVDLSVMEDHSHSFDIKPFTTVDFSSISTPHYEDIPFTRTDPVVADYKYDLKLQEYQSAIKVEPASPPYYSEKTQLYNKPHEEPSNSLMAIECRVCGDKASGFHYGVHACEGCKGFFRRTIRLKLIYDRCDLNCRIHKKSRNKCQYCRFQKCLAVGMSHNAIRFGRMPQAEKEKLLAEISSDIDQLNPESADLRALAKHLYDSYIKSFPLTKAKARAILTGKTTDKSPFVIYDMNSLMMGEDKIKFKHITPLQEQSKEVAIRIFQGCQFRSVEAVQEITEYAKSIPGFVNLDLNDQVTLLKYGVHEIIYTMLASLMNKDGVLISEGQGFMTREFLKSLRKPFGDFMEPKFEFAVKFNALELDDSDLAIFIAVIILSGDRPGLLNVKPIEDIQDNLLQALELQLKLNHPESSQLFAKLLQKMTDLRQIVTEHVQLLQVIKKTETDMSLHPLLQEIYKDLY
Summary of the method: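 Multiplexed reporter transcription units in HepG2, 24 h dosing, reporter transcripts quantified by fluorescent RT-PCR and capillary electrophoresis. Increase over DMSO scored.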

Measured: AC50

Cc1c(-c2cccnc2)c2ccccc2n1CCCCC(=O)O
active: [3] 100 µM | [16] 17.4 µM
not listed: [20]
inactive: all other assays above

O=C(O)CCN(C1(C(=O)NO)CCCC1)S(=O)(=O)c1ccc(Oc2ccc(F)cc2)cc1
not listed: [12] | [15] | [19] | [20]
inactive: all other assays above

O=C(O)c1cc(N=Nc2ccc(S(=O)(=O)Nc3ccccn3)cc2)ccc1O
active: [20] 57.4 µM
not listed: [11] | [14] | [15] | [17] | [18] | [19]
inactive: all other assays above

On1ccccc1=S
inactive: [1] | [2] | [5] | [6] | [19]
active: [3] 10.2 µM | [4] 12.2 µM | [7] 18.6 µM | [8] 28.4 µM | [9] 24.7 µM | [10] 16.1 µM | [13] 24 µM | [16] 4.91 µM
